The target of assay [1] is Cytochrome P450 1A2 (Homo sapiens) (UniProt P05177). In words: p450-cyp1a2 (AID 410; calls by dose curve; also: potency is read from the fitted curve at half-maximal effect;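 as to activity change, negative = inhibition: -100% = full effect of reference inhibitor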). In outline:
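Read-out is luminescence from luciferin produced by CYP1A2 demethylation of Luciferin-ME (100uM, at Km). Detection reagent stopped the 60 min NADPH-dependent reaction; signals were normalized to 57 uM furafylline.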

Assay [2] has as its target Glucocorticoid receptor (Homo sapiens) (UniProt P04150). The experiment in a line: GR-EFC Redistribution (AID 451; calls by dose curve; also: potency is read from the fitted curve at half-maximal effect). As to conditions: CHO-K1 GR-EFC translocation, beta-gal luminescence, 2 h. In outline: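 CHO-K1 cells stably expressing nuclear-localized β-gal enzyme acceptor and GR fused C-terminally to the enzyme donor fragment; ligand-driven nuclear translocation restores β-gal by complementation. Compounds titrated up to 46 uM final, 2 h at 37 °C; luminescence read.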

Assay [3] addresses Mitogen-activated protein kinase 10 (Mus musculus) (UniProt Q61831). The experiment in a line: JNK3 AlphaScreen Assay (AID 530; active = well fitted curve in either direction with a large enough effect, not every such curve was filed as active;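 also: kinase came from lysate of stimulated human HepG2 cells; signal reports phosphorylation of biotinylated GST-cJun 1-79 at Ser73 with 10 µM ATP; % is scaled to controls: 0 for no effect and ±100 for the full control effect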). In outline:
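Biotinylated GST-cJun(1-79) served as substrate for JNK3 in HepG2 lysates stimulated with IL-1beta and TNF-alpha. ATP was 10 uM final, pH 7.6. Ser73 phosphorylation was quantified by AlphaScreen (680 nm excitation).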

The target of assay [4] is Cytochrome P450 2C9 (Homo sapiens) (UniProt P11712). In words: qHTS Assay for Inhibitors and Substrates of Cytochrome P450 2C9 (AID 883). Also: % is scaled to controls: 0 for no effect and ±100 for the full control effect; nearly all actives have a fitted effect of over 60% in size. In outline:
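A luminogenic readout tracked human CYP2C9 (10nM) converting deoxyluciferin (100uM, at KM) in 25mM KPO4 during 60 min at 37C with regenerated NADPH. Values normalized to 57uM sulphaphenazole as complete inhibition.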
(Quantitative high-throughput screening tests each substance at several concentrations.)

Assay [5] deals with Cytochrome P450 3A4 (Homo sapiens) (UniProt P08684). In words: qHTS Assay for Inhibitors and Substrates of Cytochrome P450 3A4 (AID 884). Also: nearly all actives have a fitted effect of over 50% in size. Also: potency is read from the fitted curve at half-maximal effect. In outline:
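Luminescent readout of luciferin produced by CYP3A4 (20 nM) dealkylation of Luciferin-PPXE, 25 uM (its KM). NADPH-driven reaction ran 60 min at RT after 10 min compound preincubation; data scaled to 57 uM ketoconazole as 100% inhibition.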

Assay [6] concerns the target Cytochrome P450 2D6 (Homo sapiens) (UniProt P10635). The experiment in a line: qHTS Assay for Inhibitors and Substrates of Cytochrome P450 2D6 (AID 891). Also: potency is read from the fitted curve at half-maximal effect; nearly all actives have a fitted effect of over 60% in size. In outline:
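Luminescent read-out of luciferin formed by 5 nM human CYP2D6 demethylating 30 uM Luciferin-ME EGE (Km level) over 60 min at room temperature after NADPH regeneration addition. Data normalized to full inhibition by 1.43 uM quinidine.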

Assay [7] concerns the target Ubiquitin carboxyl-terminal hydrolase 1 (Homo sapiens) (UniProt O94782). In words: Inhibitors of USP1/UAF1: Pilot qHTS (AID 504865).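 Also: rhodamine fluorescence freed from ubiquitin-rhodamine substrate followed over time; top concentration of the series differs between compounds; % is scaled to controls: 0 for no effect and ±100 for the full control effect; nearly all actives have a fitted effect of over 35% in size.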 In outline:
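In 50mM HEPES pH 7.8 containing 0.5mM EDTA, 1mM TCEP, 0.1 mg/ml BSA and 0.01% Tween-20, 1nM USP1/UAF1 is exposed to compound for 15 min, then Ub-Rho (150nM final) is added and fluorescence is read over time.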

The target of assay [8] is DNA dC->dU-editing enzyme APOBEC-3G (Homo sapiens) (UniProt Q9HC16). The experiment in a line: qHTS for inhibitors of Vif-A3G interactions: Validation (AID 588379). Also: 0% is about no effect. In outline:
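Yellow fluorescence (Ex 488, Em 500-530) of Vif-coexpressing HeLa A3G-eYFP cells, scanned by Acumen cytometer, reports blocked A3G degradation. Cells plated at 700/well overnight at 37 deg C before compound addition, then a further overnight compound incubation at 37 deg C.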

For assay [9], the system named is Zika virus NS2B-NS3 protease. In words: Primary screen GU AMC qHTS for Zika virus inhibitors (AID 1347154).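 Also: 0% = no-inhibitor control and -100% = no-enzyme control; nearly all actives have a fitted effect of over 70% in size.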 In outline:
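Unlinked Zika NS2B hydrophilic domain/NS3 protease domain noncovalent complex (25 nM final) in 10 mM Tris-HCl pH 8.0, 0.01% Tween 20, with AMC peptide substrate. Fluorescence (ex 340, em 450 nm) change over 15 min, room temperature; percent inhibition fitted to 4-parameter Hill equation.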

A short description of assay [10]: Primary qHTS for small molecule stabilizers of the endoplasmic reticulum resident proteome: Secreted ER Calcium Modulated Protein (SERCaMP) assay (AID 1508630). Also: % is scaled to controls: 0 for no effect and ±100 for the full control effect. In outline: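 The SH-SY5Y reporter protocol was run at 3 concentrations up to 38.3 uM (primary) or 11 concentrations (follow-up): 16 h compound, 100 nM thapsigargin for 4 h, then extracellular luciferase luminescence.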

Assay [11] addresses Glucocorticoid receptor (Homo sapiens) (UniProt P04150). The experiment in a line: GR-GFP Redistribution (AID 450;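 active = compounds whose dose series gives a full or clear partial fitted curve of increased nuclear translocation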; also: potency is read from the fitted curve at half-maximal effect). As to conditions: U2OS GR-GFP nuclear translocation, laser cytometry, 2 h.
In assay [12] the target is 3',5'-cyclic-AMP phosphodiesterase 4B (Homo sapiens) (UniProt Q07343). The experiment in a line: qHTS Assay for Inhibitors of PDE-IV (AID 607; active = well fitted activation curve with a large enough effect in the main read-out, with a control signal flat, not every such curve was filed as active; also: % of control where 0% means no effect). In outline:
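The readout is membrane depolarisation from a cAMP-sensing CNG channel, detected with a potential dye at ex 535/em 590. Cells were HEK293-derived (endogenous PDE-IV) at 1000 cells/well, titrated up to 22.9 uM final.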

The target of assay [13] is Cytochrome P450 3A4 (Homo sapiens) (UniProt P08684). The experiment in a line: qHTS Assay for Activators of Cytochrome P450 3A4 (AID 885). Also: nearly all actives have a fitted effect of over 65% in size. In outline: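 Activators are scored by enhanced luminescence from CYP3A4 conversion of luciferin-PPXE (25uM, equal to KM) to luciferin, after 60 min at RT with an NADPH-regenerating system.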
In assay [14] the target is Cytochrome P450 2C19 (Homo sapiens) (UniProt P33261). In words: qHTS Assay for Inhibitors and Substrates of Cytochrome P450 2C19 (AID 899). Also: potency is read from the fitted curve at half-maximal effect; nearly all actives have a fitted effect of over 60% in size. In outline:
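NADPH-dependent conversion of Luciferin-H EGE (10uM, at KM) by 5nM enzyme in 50mM KPO4, 60 min at 37C following 10 min compound preincubation. Stopped with luciferin detection buffer; luminescence read after 20 min.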

A short description of assay [15]: NFAT Signaling Pathway (AID 444; active = well fitted curve in either direction with a large enough effect, not every such curve was filed as active;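 also: carbachol stimulus at about its EC50 of 1 µM final; % is scaled to controls: 0 for no effect and ±100 for the full control effect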). As to conditions: Jurkat NFAT-bla M1, carbachol, beta-lactamase ratio, 5 h; at 38 µM (top of the series). In outline: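 Jurkat cells carrying an NFAT-driven β-lactamase reporter and co-transfected muscarinic M1 receptor were treated with compound plus carbachol (1 uM final, an EC50 level) for 5 h at 37 °C. CCF4 loading followed for 1 h at RT; 460/530 nm ratio gave %activity.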

Assay [16] can be described thus: Stat Signaling Pathway (AID 446; active = well fitted curve in either direction with a large enough effect, not every such curve was filed as active;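 also: ME-180 cervical cancer cells given 40 pM IL-6 alongside compound; SIE-controlled beta-lactamase reporter measured as 460/530 nm FRET emission ratio; % is scaled to controls: 0 for no effect and ±100 for the full control effect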). As to conditions: ME-180 (cervical carcinoma) SIE beta-lactamase reporter, IL-6 stimulated, 5 h; at 38 µM (top of the series). In outline: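 Emission at 460 and 530 nm (excitation 405 nm) reports SIE-controlled beta-lactamase in ME-180 cells. Cells received compound with 40 pM IL-6 for 5 hrs at 37 C; data scaled between 300 pM IL-6 and 125 nM JAK-inhibitor controls.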

Assay [17] concerns the target Guanine nucleotide-binding protein G(i) subunit alpha-1 (Homo sapiens) (UniProt P63096). The experiment in a line: qHTS Assay for Inhibitors of RGS12 GoLoco Motif Activity (Green Fluorophore) (AID 879).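 Also: 0% = labeled peptide with Gαi1 and full inhibition = labeled peptide alone without protein; negative values mean loss of peptide binding seen as reduced polarization.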 In outline:
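A drop in FITC polarization marked displacement of the FITC-tagged RGS12 GoLoco peptide (10 nM) from Gαi1 (50 nM). Compounds were incubated 10 min at room temperature in Tris pH 7.5 buffer containing 150 mM NaCl, 0.1 mM GDP and 0.05% NP40; unlabeled peptide titration served as control.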

Assay [18] deals with Muscarinic acetylcholine receptor M1 (Rattus norvegicus) (UniProt P08482). In words: qHTS Assay for Antagonists of Acetylcholine Muscarinic M1 Receptor: Measurement of IP-One Response (AID 944). Also: nearly all actives have a fitted effect of over 75% in size. In outline:
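Antagonism was measured as loss of carbachol-driven (EC80) IP1 accumulation in CHO cells carrying rat M1, using a homogeneous IP-One TR-FRET kit read at 620 and 665 nm.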

The target in assay [19] is Pyruvate kinase (Leishmania mexicana) (UniProt Q27686). The experiment in a line: qHTS Validation Assay for Inhibitors of Leishmania Mexicana Pyruvate Kinase (AID 945).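 Also: 0% = DMSO only neutral control wells.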 In outline:
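The enzyme is a highly purified E451W mutant of LmPYK used at 0.2 nM. It converts 0.5 mM PEP and 0.1 mM ADP over 1 h at room temperature; product ATP is quantified by luciferase luminescence relative to DMSO controls.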

The target of assay [20] is Alpha-galactosidase A (Homo sapiens) (UniProt P06280). The experiment in a line: Counterscreen for Glucocerebrosidase Inhibitors: qHTS Assay for Human alpha-Galactosidase at pH 4.5 (AID 992). Also: 0% is about no effect. In outline:
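Fluorogenic 4-MU alpha-D-galactoside (80 uM) hydrolysis, 2 nM enzyme, pH 4.5 citrate buffer + 0.005% Tween-20; 20 min RT; NaOH/glycine pH 10 stop; Ex365/Em440. Compounds titrated 0.7 nM–77 uM; Hill-equation AC50.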
For orientation: Counterscreens check selectivity or assay interference.

Assay [21] addresses alpha-glucosidase (Oryza sativa, rice) (UniProt Q653V4). In words: Counterscreen for Glucocerebrosidase Inhibitors: qHTS Assay for Rice alpha-Glucosidase at pH 5.0 (AID 997).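 Also: 0% = full activity with enzyme and -100% = basal without enzyme.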 In outline: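 Endpoint fluorogenic assay at pH 5.0: compounds (0.7 nM to 77 uM) titrated against 4 nM rice enzyme and 400 uM 4-MU-alpha-glucoside for 20 min at room temperature; NaOH/glycine stop, read ex 365/em 440 nm, Hill-fitted AC50.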

A number with no mark means an inactive call. Results filed as inconclusive are left out. The source made the active and inactive calls. Unless noted, calls follow the shape of the dose curve; as a rule, active = well fitted curve in the direction sought with a large enough effect; inconclusive = small, poorly fitted or top-dose-only effect, or another doubt; inactive = no such curve, though single readings can be large; an effect the other way counts as inactive or inconclusive.

Chain of Ubiquitin carboxyl-terminal hydrolase 1 (Homo sapiens) (O94782 whole entry, looked up): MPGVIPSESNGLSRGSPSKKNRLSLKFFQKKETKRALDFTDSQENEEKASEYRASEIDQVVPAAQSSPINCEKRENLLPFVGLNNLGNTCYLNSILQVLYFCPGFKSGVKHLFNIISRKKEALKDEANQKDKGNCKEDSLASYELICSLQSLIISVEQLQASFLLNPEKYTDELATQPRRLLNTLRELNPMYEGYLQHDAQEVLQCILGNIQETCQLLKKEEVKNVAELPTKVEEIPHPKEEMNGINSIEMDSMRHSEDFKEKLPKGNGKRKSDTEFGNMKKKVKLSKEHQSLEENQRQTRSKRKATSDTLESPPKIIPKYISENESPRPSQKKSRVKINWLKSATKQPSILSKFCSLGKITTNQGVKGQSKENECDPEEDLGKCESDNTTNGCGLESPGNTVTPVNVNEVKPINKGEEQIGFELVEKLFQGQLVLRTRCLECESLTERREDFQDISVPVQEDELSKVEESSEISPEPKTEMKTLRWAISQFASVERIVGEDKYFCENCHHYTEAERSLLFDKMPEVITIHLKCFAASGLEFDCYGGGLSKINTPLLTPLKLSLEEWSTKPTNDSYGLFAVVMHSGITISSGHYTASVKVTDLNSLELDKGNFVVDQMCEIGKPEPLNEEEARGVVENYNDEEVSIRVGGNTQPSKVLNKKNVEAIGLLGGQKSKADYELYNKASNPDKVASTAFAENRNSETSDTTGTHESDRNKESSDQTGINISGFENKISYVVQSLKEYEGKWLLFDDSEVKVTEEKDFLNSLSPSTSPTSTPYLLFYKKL
Chain of 3',5'-cyclic-AMP phosphodiesterase 4B (Homo sapiens) (Q07343 whole entry, looked up): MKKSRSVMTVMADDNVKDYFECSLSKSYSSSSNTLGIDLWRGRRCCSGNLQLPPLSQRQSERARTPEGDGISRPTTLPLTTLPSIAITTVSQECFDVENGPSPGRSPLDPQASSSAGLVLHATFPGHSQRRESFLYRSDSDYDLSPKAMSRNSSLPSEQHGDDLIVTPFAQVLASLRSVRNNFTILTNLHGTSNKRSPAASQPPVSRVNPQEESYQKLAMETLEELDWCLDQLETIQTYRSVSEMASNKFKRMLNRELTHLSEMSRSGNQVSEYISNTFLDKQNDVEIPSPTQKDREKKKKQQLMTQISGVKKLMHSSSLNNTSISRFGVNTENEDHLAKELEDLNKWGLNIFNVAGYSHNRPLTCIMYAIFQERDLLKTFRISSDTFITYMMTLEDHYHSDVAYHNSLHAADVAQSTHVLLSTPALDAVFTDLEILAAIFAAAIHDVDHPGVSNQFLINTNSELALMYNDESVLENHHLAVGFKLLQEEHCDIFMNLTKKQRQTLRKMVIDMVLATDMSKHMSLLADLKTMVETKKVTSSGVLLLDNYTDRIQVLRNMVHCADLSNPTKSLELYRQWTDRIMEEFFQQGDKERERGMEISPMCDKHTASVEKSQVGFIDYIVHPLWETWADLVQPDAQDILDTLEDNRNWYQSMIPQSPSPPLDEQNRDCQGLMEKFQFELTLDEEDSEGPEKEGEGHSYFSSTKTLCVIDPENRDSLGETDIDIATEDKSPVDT
Chain of DNA dC->dU-editing enzyme APOBEC-3G (Homo sapiens) (Q9HC16 whole entry, looked up): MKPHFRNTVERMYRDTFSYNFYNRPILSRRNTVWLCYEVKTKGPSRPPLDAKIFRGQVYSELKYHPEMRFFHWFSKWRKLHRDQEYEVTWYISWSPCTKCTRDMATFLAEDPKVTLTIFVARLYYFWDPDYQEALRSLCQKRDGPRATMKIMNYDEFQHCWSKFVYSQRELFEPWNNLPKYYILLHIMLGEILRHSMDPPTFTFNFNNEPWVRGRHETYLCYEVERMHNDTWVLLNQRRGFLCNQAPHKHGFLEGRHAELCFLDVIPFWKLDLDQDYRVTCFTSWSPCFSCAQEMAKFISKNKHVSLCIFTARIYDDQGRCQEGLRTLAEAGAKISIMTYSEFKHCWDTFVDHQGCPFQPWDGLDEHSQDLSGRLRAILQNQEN
Chain of Cytochrome P450 3A4 (Homo sapiens) (P08684 whole entry, looked up): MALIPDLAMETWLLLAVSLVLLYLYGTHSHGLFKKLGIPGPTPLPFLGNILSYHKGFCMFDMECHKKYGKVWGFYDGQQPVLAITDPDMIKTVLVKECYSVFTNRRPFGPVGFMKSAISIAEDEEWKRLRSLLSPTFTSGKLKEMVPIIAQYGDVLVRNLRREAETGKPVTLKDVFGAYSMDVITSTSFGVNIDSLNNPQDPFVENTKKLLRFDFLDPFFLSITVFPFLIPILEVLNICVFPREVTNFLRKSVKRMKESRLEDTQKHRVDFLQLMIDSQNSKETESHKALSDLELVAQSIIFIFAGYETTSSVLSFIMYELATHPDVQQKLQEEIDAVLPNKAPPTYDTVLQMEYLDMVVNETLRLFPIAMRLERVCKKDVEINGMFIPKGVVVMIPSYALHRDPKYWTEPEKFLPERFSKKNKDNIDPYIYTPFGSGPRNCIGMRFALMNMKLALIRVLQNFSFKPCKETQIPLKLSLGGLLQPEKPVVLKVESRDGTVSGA
Chain of Glucocorticoid receptor (Homo sapiens) (P04150 whole entry, looked up, the tested form may be a part): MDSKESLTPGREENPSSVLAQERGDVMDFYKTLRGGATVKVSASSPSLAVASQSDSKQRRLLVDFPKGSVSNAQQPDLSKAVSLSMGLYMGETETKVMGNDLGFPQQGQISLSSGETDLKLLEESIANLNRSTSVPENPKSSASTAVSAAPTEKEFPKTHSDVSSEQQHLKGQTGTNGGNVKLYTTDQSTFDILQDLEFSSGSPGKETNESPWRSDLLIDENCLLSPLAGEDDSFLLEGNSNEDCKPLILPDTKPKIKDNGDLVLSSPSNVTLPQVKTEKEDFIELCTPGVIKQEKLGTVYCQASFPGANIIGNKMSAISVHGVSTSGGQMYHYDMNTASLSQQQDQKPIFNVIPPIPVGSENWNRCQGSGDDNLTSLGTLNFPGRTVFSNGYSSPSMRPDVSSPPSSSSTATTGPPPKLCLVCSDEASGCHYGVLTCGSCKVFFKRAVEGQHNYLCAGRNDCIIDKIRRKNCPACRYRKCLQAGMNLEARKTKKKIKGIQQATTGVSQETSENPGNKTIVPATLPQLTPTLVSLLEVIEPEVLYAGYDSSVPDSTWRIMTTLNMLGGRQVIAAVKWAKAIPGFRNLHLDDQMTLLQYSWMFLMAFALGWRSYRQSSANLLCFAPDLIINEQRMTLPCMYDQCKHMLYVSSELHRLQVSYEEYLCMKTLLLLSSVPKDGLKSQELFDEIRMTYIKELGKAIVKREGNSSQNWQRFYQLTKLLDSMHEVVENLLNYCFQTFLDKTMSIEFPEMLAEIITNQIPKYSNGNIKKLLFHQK
Chain of Cytochrome P450 2C19 (Homo sapiens) (P33261 whole entry, looked up): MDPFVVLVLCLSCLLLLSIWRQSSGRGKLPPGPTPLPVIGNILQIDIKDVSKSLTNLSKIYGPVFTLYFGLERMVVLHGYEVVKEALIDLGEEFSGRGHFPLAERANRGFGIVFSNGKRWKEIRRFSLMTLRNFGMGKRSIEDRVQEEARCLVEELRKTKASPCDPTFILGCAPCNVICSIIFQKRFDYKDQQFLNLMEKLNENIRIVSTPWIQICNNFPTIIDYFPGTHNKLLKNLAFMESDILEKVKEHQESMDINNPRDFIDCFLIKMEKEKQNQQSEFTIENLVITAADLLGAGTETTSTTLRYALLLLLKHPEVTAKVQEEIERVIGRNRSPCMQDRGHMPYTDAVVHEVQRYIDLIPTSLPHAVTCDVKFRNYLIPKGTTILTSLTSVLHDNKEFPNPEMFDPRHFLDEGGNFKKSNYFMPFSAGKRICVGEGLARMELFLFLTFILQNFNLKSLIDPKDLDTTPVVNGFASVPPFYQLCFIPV
Chain of Cytochrome P450 2D6 (Homo sapiens) (P10635 whole entry, looked up): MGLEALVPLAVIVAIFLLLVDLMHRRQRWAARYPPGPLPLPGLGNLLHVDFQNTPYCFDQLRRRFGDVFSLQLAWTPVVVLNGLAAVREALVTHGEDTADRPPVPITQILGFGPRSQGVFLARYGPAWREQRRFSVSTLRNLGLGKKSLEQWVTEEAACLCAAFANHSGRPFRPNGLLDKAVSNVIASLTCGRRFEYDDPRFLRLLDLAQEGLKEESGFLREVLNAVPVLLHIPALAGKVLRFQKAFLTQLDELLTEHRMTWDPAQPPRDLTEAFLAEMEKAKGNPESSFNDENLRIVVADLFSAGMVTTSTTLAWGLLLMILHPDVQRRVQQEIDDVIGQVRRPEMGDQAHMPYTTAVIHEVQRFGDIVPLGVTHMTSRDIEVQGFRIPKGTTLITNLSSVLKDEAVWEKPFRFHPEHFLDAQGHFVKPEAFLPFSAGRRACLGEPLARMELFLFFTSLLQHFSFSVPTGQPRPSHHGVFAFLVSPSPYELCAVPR
Chain of Cytochrome P450 1A2 (Homo sapiens) (P05177 whole entry, looked up): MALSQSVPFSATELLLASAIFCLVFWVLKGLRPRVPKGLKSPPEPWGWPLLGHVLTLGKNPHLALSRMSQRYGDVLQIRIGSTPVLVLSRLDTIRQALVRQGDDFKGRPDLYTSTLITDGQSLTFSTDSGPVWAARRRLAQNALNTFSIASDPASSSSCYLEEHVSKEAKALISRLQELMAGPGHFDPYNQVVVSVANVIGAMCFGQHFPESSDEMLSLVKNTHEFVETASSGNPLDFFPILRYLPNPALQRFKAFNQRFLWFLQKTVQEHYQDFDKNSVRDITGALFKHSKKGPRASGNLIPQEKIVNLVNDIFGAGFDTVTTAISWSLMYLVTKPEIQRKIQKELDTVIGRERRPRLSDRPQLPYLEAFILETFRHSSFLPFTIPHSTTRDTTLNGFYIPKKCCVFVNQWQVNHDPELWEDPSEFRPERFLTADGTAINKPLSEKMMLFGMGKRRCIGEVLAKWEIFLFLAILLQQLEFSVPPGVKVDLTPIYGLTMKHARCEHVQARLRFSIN

Turning to `CCCn1c(=O)[nH]c2nc(-c3ccc(S(=O)(=O)O)cc3)[nH]c2c1=O`, the Potency entry in assay [1], in assay [3], in assay [4], in assay [5], in assay [7] and in assay [8] was “inactive” throughout. For the same compound, the Potency entry in assay [9] and in assay [10] was “inactive” in each case. For the same compound, the figures for the Potency in assay [2] and in assay [6] were above 46 µM and 7.94 µM (active), respectively.

For `CN1CCc2cc3c(cc2[C@@H]1[C@@H]1C(=O)Oc2c1ccc1c2OCO1)OCO3`, the Potency was above 46 µM in assay [11], above 46 µM in assay [2], 1.26 µM (active) in [5] and 0.02 µM (active) in [14]. For the same compound, the Potency result in [3], in assay [12], in assay [13], in assay [8], in assay [9] and in assay [10] was “inactive” each time.

On to `Cc1cccc([C@@H]2CN(C)CCc3c2cc(O)c(O)c3Cl)c1`, for which the activity change, negative = inhibition in assay [15] is -15%. Besides, the activity, negative = inhibition in assay [16] is 11.4%. Besides, the Potency in assay [11] and in assay [2] was above 46 µM in each case. The Potency entry in assay [12], in assay [5], in assay [18], in assay [19], in assay [8] and in [9] was “inactive” in each case. The Potency result in assay [10] is “inactive”. The compound was called inactive in assay [17], in assay [20] and in assay [21].

As to `Cc1ccc(S(=O)(=O)/C=C\C#N)cc1`, the Potency in assay [1] is 3.98 µM (active); in assay [11], above 46 µM; in assay [2], above 46 µM; in [6] it was 0.0158 µM (active); in assay [14], 5.01 µM (active). Besides, the Potency result in [13], in assay [8], in [9] and in assay [10] was “inactive” each time.

In the case of `CNC(=O)[C@H]1O[C@H](n2cnc3c(NCc4cccc(I)c4)ncnc32)[C@@H](O)[C@@H]1O`, the Potency in assay [11] and in assay [2] was above 46 µM throughout. The Potency entry in [3], in assay [13], in assay [7], in assay [8], in [9] and in assay [10] was “inactive” in each case.

Regarding `CC#CCOC(=O)C1=CCCN(C)C1`, the Potency in assay [11] and in assay [2] was above 46 µM each time. The Potency result in [3], in assay [12], in [7], in assay [8], in assay [9] and in assay [10] was “inactive” in each case.

The values are drawn from PubChem BioAssay (NCATS).
